# An excerpt weighted towards active compounds, which were near 2.5% of everything screened.
# MCL1 BIM primary: MCL1-BIM-BH3 interaction inhibition (human); Q07820; inhibition, % at 10.9 µM; 0.68% of 320,000 active; GST-MCL1 / FITC-Bim-BH3 fluorescence polarization;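 active means inhibition above the mean inhibition of all tested compounds plus 3 SD, set per campaign, cut at about 40% in these data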;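 further: 0% = DMSO wells and 100% = unlabeled Bim-BH3 peptide control; higher means more loss of mP so more displacement of Bim peptide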
# Target sequence (Q07820 whole entry, looked up): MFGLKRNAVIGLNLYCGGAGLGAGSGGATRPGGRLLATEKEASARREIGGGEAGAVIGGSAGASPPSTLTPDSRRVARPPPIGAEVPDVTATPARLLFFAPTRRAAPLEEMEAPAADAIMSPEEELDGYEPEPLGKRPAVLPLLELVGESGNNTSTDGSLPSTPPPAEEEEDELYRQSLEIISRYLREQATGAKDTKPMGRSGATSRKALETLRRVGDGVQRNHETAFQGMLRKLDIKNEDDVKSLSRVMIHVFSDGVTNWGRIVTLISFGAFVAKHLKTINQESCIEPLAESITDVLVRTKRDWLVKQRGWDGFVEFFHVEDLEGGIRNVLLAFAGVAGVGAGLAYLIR
# Mcl-1 Bim block: inhibitors of Bim-Mcl-1 interaction, human | 0.1% of 190,000 active | Q07820 | AID 1009 | inhibition, % at 10 µM | Bead-based flow cytometry, Bim peptide-Mcl-1 binding; in the data active means inhibition above about 40%;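 further: 0% = no compound tracer wells and 100% = peptide blocker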
# Mcl1 Noxa PPI: Mcl-1/Noxa interaction inhibition. 1.5% of 220,000 active. Q07820. inhibition, % at 21.7 µM. TR-FRET Mcl-1/Noxa peptide binding, 2 h;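 active means compounds that cut the protein-peptide binding signal by more than 50% relative to plate controls in a single-dose test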;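 further: His-tagged Mcl-1 with rhodamine Noxa BH3 peptide and terbium anti-His antibody; 0% = Mcl-1 plus Noxa peptide wells and 100% = peptide-only wells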
# 14-3-3 Bad inh: disrupts binding of bovine 14-3-3 zeta to phospho-Bad peptide | TR-FRET 14-3-3zeta/Dy647-pBad peptide displacement, 1 h | inhibition, % at 21.7 µM | 0.71% of 220,000 active;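 active means inhibition above about 70%, limit read from the data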;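 further: 0% = full 14-3-3 plus peptide FRET controls and 100% = background without 14-3-3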
# Target sequence (P63103 whole entry, looked up): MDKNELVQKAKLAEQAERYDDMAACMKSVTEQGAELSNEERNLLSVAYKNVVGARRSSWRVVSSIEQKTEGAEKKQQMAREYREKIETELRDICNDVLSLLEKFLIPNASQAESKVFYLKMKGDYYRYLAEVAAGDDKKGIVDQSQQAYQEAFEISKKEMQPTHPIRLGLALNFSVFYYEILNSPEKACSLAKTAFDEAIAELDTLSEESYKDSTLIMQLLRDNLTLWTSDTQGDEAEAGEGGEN
# Mcl1 Bid PPI: disrupts binding of human Mcl-1 to Bid peptide; Q07820; TR-FRET Mcl-1/Bid-Dy647 peptide binding, 1536-well; inhibition, % at 21.7 µM; 0.97% of 220,000 active;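 active means compounds that cut the binding signal by more than half at the single screening dose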;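 further: His-tagged Mcl-1 with europium anti-His antibody binding Bid BH3 peptide; 0% = Mcl-1 plus peptide wells and 100% = peptide-only wells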
# An asterisk follows results filed as active; · = no result shown; [ ] = remark or other dose.
SMILES,MCL1 BIM primary,Mcl-1 Bim block,Mcl1 Noxa PPI,14-3-3 Bad inh,Mcl1 Bid PPI
CCOc1ccc(C(=O)Nc2cc(NC(=O)c3ccc(OCC)c(Cl)c3)cc(C(=O)O)c2)cc1Cl,·,-2,84*,26,5
C/C=C/c1ccc(OCCOc2cc(C=O)ccc2OC)c(OC)c1,2,-4,6,7,-56
CCOC(=O)C1CCN(c2c(NCc3ccc(N(C)C)cc3)c(=O)c2=O)CC1,4,·,-6,-3,-67
O=C(c1ccccc1F)N1CCN(Cc2ccccc2F)CC1,7,-3,30,37,59*
O=C(Cc1ccc([N+](=O)[O-])cc1)N1N=C(C2CC2)CC1(O)C(F)(F)F (stereo not given),2,0,8,91*,-1
C=CCc1ccc(OCCCN2CCCC(C)C2)c(OC)c1 (stereo not given),7,-4,12,38,59*
O=C(N/N=C/c1cccnc1)c1cc2ccccc2o1,-4,-4,-2,-9,-13
O=C(Cc1ccc(Br)cc1)NC1CCCCC1,6,-1,12,1,-27
O=C(N=Nc1c(O)[nH]c2ccccc12)c1cc(NS(=O)(=O)c2cccs2)cc(NS(=O)(=O)c2cccs2)c1,1,3,57*,80*,-33
O=S1(=O)c2ccccc2N=NN1Cc1cc(Cl)cc(Cl)c1,17,-3,99*,-2,49
Fc1ccc(-[n+]2nc(Nc3ccccc3)sc2-c2ccc(OCc3ccccc3)cc2)cc1,-1,·,·,·,·
COc1ccc(C(=O)c2sc3nc(-c4ccccc4)ccc3c2N)cc1OC,-37,15,95*,84*[fluorescence artefact?],59*
O=C(O)CCCCCN1C(=O)/C(=C\c2ccncc2)SC1=S,8,-3,0,8,-42
O=C(NN1C(=O)/C(=C/c2cc([N+](=O)[O-])ccc2O)SC1=S)c1ccccc1O,55*,·,·,·,·
CN=C(Nc1cc(C)nn1-c1ccccc1)c1ccccc1F,2,-5,-6,2,-28
CCCNC(=O)c1ccccc1C(=O)NC1(C(=O)NCCC)CCCC1,-4,·,-5,3,-28
CCN(CC)CCn1c2ccc(F)cc2c2nc(C)sc21,1,9,42,27,53*
CCN1C(=O)c2cccc3c(NC(=O)C4CCCCC4)ccc1c23,8,-4,43,7,83*
O=C(CC(=O)N/N=C/c1ccc(F)cc1)N/N=C/c1ccc(F)cc1,-4,·,11,4,-9
CN(CC(=O)Nc1c(Cl)cccc1Cl)C(=O)c1ccccc1-c1nc2ccccc2s1,6,·,·,·,·
COc1ccccc1NCCC(=O)OCC(=O)NCc1ccco1,20,0,64*,-2,-42
CC(C)(C)c1ccc(C(=O)NCC(=O)OCC(=O)N2CCN(S(=O)(=O)c3ccc(Cl)cc3)CC2)cc1,0,·,·,·,·
Cc1ccc(C2C(C#N)=C(N)Oc3c2sc2ccccc32)o1 (stereo not given),12,7,74*,0,-13
COc1ccc(-c2nn(-c3ccccc3)cc2/C=C(/C#N)C(N)=O)cc1[N+](=O)[O-],9,-1,28,45,65*
CCCn1c(SCC(=O)C(C)(C)C)nc2ccccc21,-6,-4,31,11,21
SMILES,MCL1 BIM primary,Mcl-1 Bim block,Mcl1 Noxa PPI,14-3-3 Bad inh,Mcl1 Bid PPI
Cn1c2ccccc2c2cc(C(=O)OCC(=O)N3CC(=O)Nc4ccccc43)sc21,-15,-2,1,-23,1
CCc1ccc(S(=O)(=O)/N=C2\C=C(Nc3ccc(O)cc3)C(=O)c3ccccc32)cc1,12,·,·,·,·
CCOc1cc(/C=N/NC(=O)c2ccc(NC(=O)C3CC3)cc2)ccc1O,-6,·,·,·,·
C/C=C/c1ccc(OCCCCn2cncn2)c(OC)c1,-3,-2,23,75*,57*
NC(=O)c1ccsc1NC(=O)CSc1nnc(Nc2ccccc2)s1,8,0,69*,7,-37
O=[N+]([O-])c1ccc(O)c(C(C#Cc2ccccc2)N2CCOCC2)c1 (stereo not given),-3,·,-2,3,-24
Cc1noc(C)c1COc1ccc(C(=O)Nc2cccnc2)cc1,·,6,53*,79*,12
COc1ccc(-c2csc(N3C(=N)SCC3=O)n2)cc1,-1,1,-14,29,-1
Cc1nc(NC(=O)c2cccc(-c3cc4ccccc4oc3=O)c2)ccc1Br,-2,-4,-34,65,58*
COc1ccc(CSc2nnc(C)s2)cc1F,-1,-3,1,3,-28
CC(C)(C)NCC(O)COc1ccccc1C(=O)CCc1ccccc1 (stereo not given),-4,7,-17,-4,15
CCOC(=O)CCNC(C)C1COc2ccccc2O1 (stereo not given),1,3,44,76*,56*
COc1ccc(C(=O)Nc2ccc3ccccc3c2)cc1OC,12,·,·,·,·
CCNC(=O)c1ccc(CSc2nc3ccccc3s2)cc1,-2,·,·,·,·
Cc1ccccc1N=Nc1ccc(O)c2ncccc12,8,4,-35,-5,-63
O=C(Nc1ccc(C2=NCCN2)cc1)c1ccc(C(=O)Nc2ccc(C3=NCCN3)cc2)c([N+](=O)[O-])c1,14,·,67*,79*,34
COCCNC(=O)CCCn1c(=O)c2cc(OC)c(OC)cc2n(CC(=O)c2cccc(OC)c2)c1=O,6,-2,13,4,5
C=CCn1c(SCC(=O)Nc2ccc(-c3nc4ccc(C)cc4s3)cc2)nnc1-c1ccncc1,7,-11,63*,32,-20
O=C1CS/C(=N/N=C\c2ccn[nH]2)N1,0,·,-9,2,-19
Cc1nc2ccccn2c1C(=O)N/N=C/c1ccc([N+](=O)[O-])cc1,-4,·,-8,0,-20
COc1cc(/C=N/NC(=O)CSc2n[nH]c(=O)[nH]c2=O)cc(OC)c1O,10,8,61*,11,-34
CCOC(=O)c1ccc(NC(=O)CC2S/C(=N/N=C3/NC(=O)CS3)NC2=O)cc1 (stereo not given),3,0,-48,4,0
O=C(C[n+]1ccc(-c2nnc3n2CCC3)cc1)c1ccc(Cl)c(Cl)c1,1,2,3,-2,0
O=C(CN(Cc1ccc(F)cc1)S(=O)(=O)c1ccccc1)N1CCCCC1,6,-3,62*,4,-24
N=c1c(C(=O)NCc2ccccc2)cc2c(=O)n3ccccc3nc2n1Cc1ccco1,-1,-2,58*,·,-17
COc1cccc(SCc2noc(C(=O)NCCCN3CCOCC3)c2C(=O)NCCCN2CCOCC2)c1,-3,·,·,·,·
CCOC(=O)CC1=C(C(=O)OCC)C(c2ccc(OC)cc2OC)C(C#N)=C(N)O1 (stereo not given),43*,-3,-1,-2,-81
COc1cc(/C=C/[N+](=O)[O-])ccc1OCc1cccc(C(=O)O)c1,·,-1,60*,63,-3
O=C(/C=C/c1ccncc1)c1ccc(NC(=O)c2ccccc2F)cc1,-24,8,-15,68,52*

# Screens: PubChem, several laboratories
